The values below come from PubChem BioAssay (EPA / NIEHS).

Molecules are shown by their SMILES. Calls of active or inactive are those of the source. The calls were made as follows: active = hit-call score of the fitted dose curve at least 0.9, where 1 is the maximum; inactive = score below 0.9.

This experiment is described as follows: UKN2_HCS_IMR90_neural_migration: University of Konstanz (UKN) Leist Lab Neural Crest Cell Migration Assay in human induced IMR90 Pluripotent Stem Cells (UKN2) (AID 2284204). Conditions: actives raise or lower the signal. The protocol: UKN2_HCS_IMR90 is a cell-based, multiplexed-readout assay screening for neural crest cell migration and cell viability that uses IMR90 (neural crest cells differentiated from iPSC), a human embryo cell line, with measurements taken at […] after chemical dosing in a microplate: 96-well plate. UKN2, also known as cMINC, is an assay that uses IMR90 cells (neural crest cells differentiated from iPSC) as a model of neural crest cell migration. 24 hr after cell seeding, cell migration was initiated and proceeded for 24 hr. Then, chemical was applied, and after 24 hr of exposure migration and viability were assessed using high-content imaging of cells stained with calcein-AM and Hoechst H-33342.UKN2_HCS_IMR90_neural_migration is an assay component measured from the UKN2_HCS_IMR90 assay. It is designed to make measurements of neural crest cell migration, a form of morphology reporter, as detected with Fluorescence intensity signals by HCS Fluorescent Imaging.The assay endpoint UKN2_HCS_IMR90_neural_migration was analyzed with bidirectional fitting relative to DMSO as the negative control and baseline of activity. Using a type of morphology reporter, gain or loss-of-signal activity can be used to understand developmental effects. To generalize the intended target to other relatable targets, this assay endpoint is annotated to the neurodevelopment intended target family, where the subfamily is neural crest cell migration.
The wells are coated with PLO/laminin/fibronectin. Then, silicone stoppers are placed into the wells of a 96-well plate. Cells are seeded around the stoppers and allowed to attach for 24 hours. Day 0: The silicone stoppers are removed and the medium is replaced with pre-warmed, fresh N2-S medium containing the cytokines EGF and FGF. Cells are allowed to migrate into the cell free area. Day 1: 25 ul of the 5x concentrated toxicants are added to the wells. The cells plus toxicants are incubated for 24 h. Day 2: Cells are stained with calcein-AM and Hoechst (H-33342) for 30 min before imaging with a high content imaging microscope. Quantification of migration and viability is done by high content imaging analysis.
On to `C[n+]1ccc(-c2cc[n+](C)cc2)cc1`, for which the compound was classed as inactive.
The same measure, in the same setting: for `CC1(C)C(C=C(Cl)Cl)C1C(=O)O[C@H](C#N)c1cccc(Oc2ccccc2)c1` (stereo not given in full) the value was “inactive”; for `CCOP(=O)(OCC)SCSCC`, “inactive”.
The same measure, in the same setting: the value for `Brc1ccc(Oc2ccc(Br)cc2Br)c(Br)c1` was “inactive”.
Still for that read-out and setting: the value for `CNC1(c2ccccc2Cl)CCCCC1=O` (stereo not given) was “inactive”.
For orientation: AC50 means the concentration at which the activity in the assay is half-maximal. `CC(=O)[O-].CC(=O)[O-].O.O.O.[Pb+2]`: the AC50 was 32.8 µM (active).
Consider `CNC(C)Cc1ccc2c(c1)OCO2` (stereo not given), for which the call was inactive.
As to `CC1(C)C(C=C(Cl)c2ccc(Cl)cc2)C1C(=O)OC(C#N)c1ccc(F)c(Oc2ccccc2)c1` (stereo not given), the compound was called inactive.
On the same count and under the same terms, the value for `CN1CC[C@]23c4c5ccc(O)c4O[C@H]2[C@@H](O)C=C[C@H]3[C@H]1C5` was “inactive”.
Still for that read-out and setting: for `Brc1ccc(Oc2cc(Br)c(Br)cc2Br)c(Br)c1` the value was “inactive”; for `COP(=O)(OC)SCN1C(=O)c2ccccc2C1=O`, “inactive”.
With `CC(C)CC(C)c1sccc1NC(=O)c1cn(C)nc1C(F)(F)F` (stereo not given), the half-maximal activity concentration (AC50) was 65.6 µM (active).
Consider `CCOP(=S)(OCC)SCS(=O)C(C)(C)C` (stereo not given), for which the call was inactive.
For the compound `Clc1cc(Cl)c(-c2cc(Cl)c(Cl)c(Cl)c2Cl)cc1Cl`, the AC50 is 5.57 µM (active).
For the compound `Cn1nc(C(F)(F)F)c(CS(=O)(=O)C2=NOC(C)(C)C2)c1OC(F)F`, the call was inactive.
Still for that read-out and setting: the value for `C/C(=C/C=C/[C@@H](C)C(=O)O)[C@H]1CN[C@H](C(=O)O)[C@H]1CC(=O)O` was “inactive”; that for `[O-][Cl+3]([O-])([O-])O` was “inactive”.
Take `O=C1N[C@@H]2C(=C[C@H](O)[C@@H](O)[C@H]2O)c2cc3c(c(O)c21)OCO3`: the half-maximal activity concentration (AC50) was 0.047 µM (active).
`CC(=O)[O-].[Tl+]`: the call was inactive.
The same measure, in the same setting: for `CN1CC=C(c2ccccc2)CC1` the value was “inactive”.
On the same count and under the same terms, for `CC(=O)Oc1ccc2c3c1O[C@H]1[C@@H](OC(C)=O)C=C[C@H]4[C@@H](C2)N(C)CC[C@@]341` the value was “inactive”.
As for `O=[As](O)(O)O`, the outcome was inactive.
On the same count and under the same terms, the value for `CC1(C)[C@H](C=C(Cl)Cl)[C@H]1C(=O)OCc1c(F)c(F)cc(F)c1F` was “inactive”; that for `CCOP(=O)(OCC)SCSC(C)(C)C` was “inactive”; that for `CC1(C)[C@H](C(=O)O[C@H](C#N)c2cccc(Oc3ccccc3)c2)[C@@H]1C=C(Br)Br` was “inactive”.
Regarding `[CH3][Hg][Cl]`, the AC50 is 5 µM (active).
As for `C[n+]1ccc(-c2ccccc2)cc1`, the compound was called inactive.
Consider `CC1(C)C(C=C(Cl)Cl)[C@H]1C(=O)O[C@H](C#N)c1cccc(Oc2ccccc2)c1` (stereo not given in full), for which the result was inactive.
Still for that read-out and setting: the value for `CCOP(=O)(Oc1cnc(C(C)(C)C)nc1)OC(C)C` (stereo not given) was “inactive”.
`CN[C@@H](C)Cc1ccccc1`: the compound was classed as inactive.
The same measure, in the same setting: the value for `CCOP(=O)(OCC)OC(Cl)C(Cl)(Cl)Cl` (stereo not given) was “inactive”.
Turning to `[CH3][Sn]([CH3])([CH3])[Cl]`, the AC50 was 7.88 µM (active).
Same read-out and setting: for `[Cd+2].[Cl-].[Cl-]` the value was 0.88 µM (active).
With `COC(=O)[C@H]1[C@@H](OC(=O)c2ccccc2)C[C@@H]2CC[C@H]1N2C`, the outcome was inactive.
Same read-out and setting: the value for `CP(=O)(O)CCC(N)C(=O)O` (stereo not given) was “inactive”.
